USP17 block – inhibitors of human USP17 deubiquitinase. 47,000 tested, 6.5% active. purified USP17, Ub-rhodamine cleavage fluorescence, 3 h. inhibition, % at 50 µM. Ubiquitin carboxyl-terminal hydrolase 17-like protein 5 (Homo sapiens), A8MUK1
USP28 inh – inhibitors of human USP28 deubiquitinase; purified USP28, Ub-rhodamine cleavage fluorescence, 30 min; inhibition, % at 25 µM; Ubiquitin carboxyl-terminal hydrolase 28 (Homo sapiens), Q96RU2; 47,000 tested, 3% active
USP30 inh – inhibitors of human USP30 deubiquitinase; purified USP30, Ub-rhodamine cleavage fluorescence; inhibition, % at 25 µM; 47,000 tested, 5.3% active; AID 1645860, 2021
Target sequence (Q70CQ3 whole entry, looked up): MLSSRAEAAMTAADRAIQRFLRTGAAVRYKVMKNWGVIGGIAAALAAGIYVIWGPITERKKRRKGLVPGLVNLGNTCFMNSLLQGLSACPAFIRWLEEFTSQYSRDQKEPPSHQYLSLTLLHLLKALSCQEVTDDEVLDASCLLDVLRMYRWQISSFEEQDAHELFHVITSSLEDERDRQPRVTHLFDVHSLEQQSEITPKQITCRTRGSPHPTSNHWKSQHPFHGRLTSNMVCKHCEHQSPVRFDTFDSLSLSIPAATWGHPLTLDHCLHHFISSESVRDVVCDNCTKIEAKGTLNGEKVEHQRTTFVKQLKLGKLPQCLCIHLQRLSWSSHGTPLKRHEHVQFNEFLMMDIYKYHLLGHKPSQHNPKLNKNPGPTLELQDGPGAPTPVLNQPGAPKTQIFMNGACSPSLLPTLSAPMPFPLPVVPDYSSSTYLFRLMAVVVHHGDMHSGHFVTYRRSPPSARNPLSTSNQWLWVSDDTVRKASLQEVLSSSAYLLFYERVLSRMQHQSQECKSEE
* marks the source's active call; other numbers are inactive results; i = inactive; . = not tested or not shown. The list is not random: actives were taken first. Their share in the collection is about 11%. Cut-off read from the data, not from the text of the source: active = inhibition above about 30%; inactive = the rest.

SMILES	USP17 block	USP28 inh	USP30 inh
Cc1ccccc1[C@H]1C[C@@H](O)[C@@H](O)[C@@H]1NC(=O)COc1ccccc1	21	15	39*
O=S(=O)(c1ccc(Cl)cc1)N1CCN(c2ccnc3cc(Cl)ccc23)CC1	7	7	30*
Cc1ccc(Cn2nc(C)c3cc(C(=O)NC4=NCCS4)sc32)cc1	-8	-16	-18
COc1cccc(-c2cc(CC(=O)Nc3ccc(C(N)=O)cc3)no2)c1	-3	18	-33
CC(C)(C)c1cc(C(=O)N2C[C@@H]3OCC(=O)N(CCc4ccccc4)[C@H]3C2)n[nH]1	1	0	31*
CCn1c(NC(=O)C2CCCCC2)c(-c2cccs2)c(=O)c2ccccc21	-15	-1	-87
CC1(C)Cc2nc(N3CCCC3)ncc2C(NC(=O)C2CCCC2)C1 (centres undefined)	-45	-38	-143
O=C(NCCc1ccc(Cl)cc1)C1CCCN(S(=O)(=O)N2CCC3(CC2)OCCO3)C1 (centres undefined)	-17	-11	-19
COc1cc2c(cc1OC)C(=O)NC(=CN(C)CC(=O)Nc1ccc(Cl)c(C(F)(F)F)c1)N2	-7	-2	-13
CC1(C)Cc2c(sc3nc(SCCOc4ccccc4)nc(N)c23)CO1	16	9	16
O=C(NCc1cnc(C2CCCCO2)nc1)c1n[nH]c2c1CCC2 (centres undefined)	15	9	12
COc1ccc(-c2cc(C(C)=O)c(C)n2CCC(=O)Nc2ccc(C)cn2)cc1	-44	-43	-132
COC(=O)c1cc(Br)c(NC(=O)c2ccco2)cc1OC	39*	17	20
O=S(=O)(C1CCCCC1)N1CC(c2nc(-c3cccnc3)no2)C1	-12	-4	-20
CN(C)S(=O)(=O)c1cccc(NS(=O)(=O)c2cc(C(=O)O)ccc2Cl)c1	-53	-1	-45
Cc1cc(C)c2c(NC(=O)c3cccc4ccccc34)nn(C)c2n1	49*	-4	17
COc1ccccc1C(=O)N[C@H]1[C@H](O)[C@H](O)C[C@@H]1c1ccccc1C	15	8	13
CC(C)N(Cc1cc(=O)[nH]c2ccccc12)C(=O)c1ccc(C(C)(C)C)cc1	6	34*	16
CCC(Sc1ccc2nnc(-c3ccccn3)n2n1)C(=O)OC (centres undefined)	16	9	17
COc1ccc(C(=O)Nc2cc(F)c3nc(N4CCOCC4)ccc3c2)c(OC)c1	73*	0	-127
CC1CCN(c2c(S(=O)(=O)c3ccccc3)cnc3ccc(F)cc23)CC1	-3	3	7
CC(C)Oc1ccc(C(=O)Nc2cccc(S(=O)(=O)N3CCCC3)c2)cc1	19	63*	25
COc1ccc(-n2nc(C)c3c2NC(=O)CC3C(=O)c2ccc3c(c2)OCO3)cc1 (centres undefined)	16	4	39*
CN(C)S(=O)(=O)N1CCCC(n2c(=O)[nH]c3cncnc32)C1 (centres undefined)	2	6	13
CN[C@H]1CC2(CCN(C(=O)CCCn3cccn3)CC2)OC[C@]1(C)O	0	79*	19
SMILES	USP17 block	USP28 inh	USP30 inh
Cc1cccc(-c2cc(C(=O)Nc3ccccc3F)[nH]n2)c1O	90*	36*	58*
COc1ccc(/C=C/C(=O)N(Cc2cccc(Cl)c2)C2CCS(=O)(=O)C2)cc1 (centres undefined)	2	-3	1
CCOc1ccc(Nc2nc3ccccc3nc2Nc2cc(C)nn2-c2ccc([N+](=O)[O-])cc2)cc1	42*	8	11
O=C(Nc1ccc(N2CCCCC2)cc1)c1cccc(N2C(=O)CCS2(=O)=O)c1	21	1	-13
COc1ccc(CNC(=O)C2Cn3ccnc3C3(CCN(CCC(C)C)CC3)O2)cc1 (centres undefined)	-16	4	5
CCOC(=O)c1cc2c(ccn2C)n1CC(=O)NC1CC1	-134	-214	i
COc1ccccc1CNC(=O)Cn1c(=O)[nH]c2c(-c3ccccc3)c[nH]c2c1=O	44*	-6	-110
Cc1csc(SCc2ccccc2C(=O)OCC(=O)c2ccc3c(c2)OCCO3)n1	-4	25	-16
Cc1ccc(NC(=O)c2cc(-c3cccnc3)n[nH]2)cc1F	40*	34*	49*
CCCCOc1cccc(-c2cc(C(=O)Nc3ccc4c(c3)OCCO4)c3ccccc3n2)c1	4	4	-10
Cc1cccc(NC(=O)Cn2c(N3CCCCC3)nc(C)cc2=O)c1	-10	-5	-11
O=c1[nH]c(-c2ccccn2)nc2c1CCN(Cc1cnn(-c3ccccc3)c1)C2	55*	-12	19
CC(C)(C)Nc1c(C2CCN(C(=O)CN3CCCC3=O)CC2)nc2ccccn12	8	11	20
Cc1ccc(-c2nc3c(c(SCC(=O)c4ccccc4)n2)COC(C)(C)C3)cc1	9	4	16
CC(C)c1noc(CC2CCN(C(=O)c3ccc(Cl)cc3)CC2)n1	-8	-1	-8
CC(C)=CCC/C(C)=C/CC/C(C)=C/Cc1c(C)cc(O)cc1O	39*	32*	27
COc1ccccc1CNC(=O)CCC(=O)Nc1ccc2nc(N3CCC(C)CC3)cc(C)c2c1	32*	5	-12
COC(=O)c1cc(O)cc(OC)c1C(=O)c1c(O)c(Cl)c(C)c(Cl)c1O	18	15	10
CC(=O)Nc1cccc(C(=O)N(Cc2ccco2)C2(C(=O)Nc3c(C)cccc3C)CCCCC2)c1	-7	-4	-7
COc1ccc(S(=O)(=O)N2CCc3ccccc32)cc1C(=O)Nc1ccccc1N1CCOCC1	-18	-17	-31
COc1cccc2sc(N3CCN(C(=O)CCc4ccccc4)CC3)nc12	6	14	17
Cc1cc(=O)n(CC(=O)Nc2ccc(C)c(C)c2)c(N2CCCC2)n1	10	6	35*
CCC(C)NC(=O)Cn1c(=O)[nH]c2c(-c3ccccc3)c[nH]c2c1=O (centres undefined)	38*	.	.
O=C(Cn1cnc2cc3c(cc21)OCCO3)NC1CC1	6	0	9
O=C(Nc1nc2c(s1)CCC2C(=O)NCc1ccncc1)c1ccccc1 (centres undefined)	-14	-16	-39
SMILES	USP17 block	USP28 inh	USP30 inh
CC(C)NC(=O)c1[nH]nc2c1COc1ccccc1-2	-7	17	2
O=C(Nc1c(O)c2ccccc2oc1=O)c1ccccc1F	16	-5	28
CC(C(=O)NCc1ccc2c(c1)OCO2)n1nc(-c2ccccc2)c2cc(Cl)ccc21 (centres undefined)	35*	16	25
CCN1CCN(c2nc(NCc3ccco3)c3ccccc3n2)CC1	-18	-9	-15
CN(C)c1ccc(C(CNC(=O)CCc2ccccc2)N2CCCC2)cc1 (centres undefined)	-2	-12	0
N#Cc1cccc(NC(=O)Cn2c(=O)c3c(ncn3C3CCCC3)n(Cc3ccccc3)c2=O)c1	-14	-22	-85
O=C(Cn1cnc(S(=O)(=O)N2CCOCC2)c1)Nc1ccc(Cl)cc1	22	15	26

High-throughput results from PubChem.
